Measurements: the supplement of paper PMC10849652
The full data set covers some 7,900 targets. This sample favours those with a hit. About 0.6% of all pairs of compound and target were hits.

The targets below were run with C1=CC(=C(C=C1Cl)C2=NC3=NC=CN=C3C(=N2)NC4=CC=NC=C4)F (assay: log2 fold change, soluble protein after heating vs DMSO (PISA); higher = thermal stabilisation; K562 cells, 10 uM, 30 min; active = over 0.2 and 3.5 SD of the protein, either way, in both replicates (recomputed)).
Procedure, shortened: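 Values are thermal stability changes relative to control samples and are taken from duplicates. They are stated as log2 fold changes. Before quantification by TMTpro 16plex LC-MS/MS with equalised channel sums, K562 cells at 2×10^6 cells/mL were treated with 10 μM compound for 30 min, heated in aliquots for 3 min across 48°C-58°C, pooled, extracted in PBS with 0.5% NP-40 at 4°C, and centrifuged at 21,000xg for 90 min to give the soluble supernatant.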

UniProt Q8N3D4, sequence (Q8N3D4 whole entry, looked up): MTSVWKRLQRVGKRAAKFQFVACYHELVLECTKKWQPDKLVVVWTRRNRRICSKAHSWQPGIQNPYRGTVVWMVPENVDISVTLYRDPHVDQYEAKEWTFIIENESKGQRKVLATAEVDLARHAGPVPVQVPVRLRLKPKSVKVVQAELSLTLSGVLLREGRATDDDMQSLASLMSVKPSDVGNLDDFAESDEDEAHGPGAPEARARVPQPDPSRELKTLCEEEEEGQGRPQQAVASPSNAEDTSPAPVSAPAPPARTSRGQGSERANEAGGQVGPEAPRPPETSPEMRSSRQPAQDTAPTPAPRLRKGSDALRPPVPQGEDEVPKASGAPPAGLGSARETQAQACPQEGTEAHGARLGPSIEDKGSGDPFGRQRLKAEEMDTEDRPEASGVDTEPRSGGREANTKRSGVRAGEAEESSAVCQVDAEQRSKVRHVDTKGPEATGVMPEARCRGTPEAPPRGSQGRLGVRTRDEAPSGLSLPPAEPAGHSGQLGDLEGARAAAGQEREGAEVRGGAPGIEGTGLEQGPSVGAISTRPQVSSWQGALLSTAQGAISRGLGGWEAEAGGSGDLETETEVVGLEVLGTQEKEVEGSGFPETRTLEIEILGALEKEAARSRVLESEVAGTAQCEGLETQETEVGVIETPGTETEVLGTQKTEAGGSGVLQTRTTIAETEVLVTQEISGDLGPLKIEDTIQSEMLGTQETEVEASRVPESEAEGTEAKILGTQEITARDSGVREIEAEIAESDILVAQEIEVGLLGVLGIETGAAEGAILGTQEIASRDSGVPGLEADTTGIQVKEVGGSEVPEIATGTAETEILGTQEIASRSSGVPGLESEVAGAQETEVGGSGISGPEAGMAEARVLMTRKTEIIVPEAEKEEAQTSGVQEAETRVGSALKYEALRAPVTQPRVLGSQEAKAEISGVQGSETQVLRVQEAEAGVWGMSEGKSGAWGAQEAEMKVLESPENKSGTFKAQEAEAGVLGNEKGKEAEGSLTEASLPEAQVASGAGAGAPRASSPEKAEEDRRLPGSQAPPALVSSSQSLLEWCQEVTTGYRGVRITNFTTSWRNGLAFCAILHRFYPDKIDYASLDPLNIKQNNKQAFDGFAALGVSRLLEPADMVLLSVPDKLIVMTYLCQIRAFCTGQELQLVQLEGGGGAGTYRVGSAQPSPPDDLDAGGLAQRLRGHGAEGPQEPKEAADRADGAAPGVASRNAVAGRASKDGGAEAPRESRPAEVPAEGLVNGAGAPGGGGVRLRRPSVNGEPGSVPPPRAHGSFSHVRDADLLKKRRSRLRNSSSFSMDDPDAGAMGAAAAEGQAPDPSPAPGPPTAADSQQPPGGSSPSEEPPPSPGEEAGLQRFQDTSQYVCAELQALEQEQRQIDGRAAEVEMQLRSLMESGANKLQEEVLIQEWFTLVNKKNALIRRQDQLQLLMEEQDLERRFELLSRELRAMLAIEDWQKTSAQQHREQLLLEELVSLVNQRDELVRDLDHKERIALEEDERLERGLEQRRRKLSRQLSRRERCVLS
UniProt O60888, sequence (O60888 whole entry, looked up): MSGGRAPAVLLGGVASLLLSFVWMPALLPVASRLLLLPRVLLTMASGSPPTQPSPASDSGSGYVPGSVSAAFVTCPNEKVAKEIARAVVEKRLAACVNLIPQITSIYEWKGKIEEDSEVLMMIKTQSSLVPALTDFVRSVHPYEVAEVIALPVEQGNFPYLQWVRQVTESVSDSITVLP
UniProt Q8NBA8, sequence (Q8NBA8 whole entry, looked up): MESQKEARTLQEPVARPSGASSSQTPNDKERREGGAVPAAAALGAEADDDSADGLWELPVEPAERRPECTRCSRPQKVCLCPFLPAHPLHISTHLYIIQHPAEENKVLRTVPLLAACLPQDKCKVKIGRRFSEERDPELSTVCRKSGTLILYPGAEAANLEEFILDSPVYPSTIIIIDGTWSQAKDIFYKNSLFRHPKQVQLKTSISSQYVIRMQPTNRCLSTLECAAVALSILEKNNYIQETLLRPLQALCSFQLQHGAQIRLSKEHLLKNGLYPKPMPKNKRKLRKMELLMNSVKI
UniProt Q96G46, sequence (Q96G46 whole entry, looked up): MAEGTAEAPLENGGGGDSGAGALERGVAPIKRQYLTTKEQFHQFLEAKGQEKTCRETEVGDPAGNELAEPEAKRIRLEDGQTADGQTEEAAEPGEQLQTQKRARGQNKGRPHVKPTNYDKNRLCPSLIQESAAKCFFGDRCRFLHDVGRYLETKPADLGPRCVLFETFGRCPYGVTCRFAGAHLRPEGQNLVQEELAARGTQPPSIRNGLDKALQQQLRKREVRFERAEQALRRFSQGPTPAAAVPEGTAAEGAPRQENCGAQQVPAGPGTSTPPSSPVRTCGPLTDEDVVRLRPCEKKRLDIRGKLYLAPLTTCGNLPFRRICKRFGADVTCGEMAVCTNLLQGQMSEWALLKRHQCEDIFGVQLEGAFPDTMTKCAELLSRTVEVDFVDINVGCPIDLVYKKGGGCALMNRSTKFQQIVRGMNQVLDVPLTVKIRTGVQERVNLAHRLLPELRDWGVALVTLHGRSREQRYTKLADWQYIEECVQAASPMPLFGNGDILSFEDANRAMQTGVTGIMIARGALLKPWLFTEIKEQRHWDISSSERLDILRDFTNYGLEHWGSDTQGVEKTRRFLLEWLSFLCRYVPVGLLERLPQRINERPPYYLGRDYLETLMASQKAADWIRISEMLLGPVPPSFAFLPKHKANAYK
UniProt Q15392, sequence (Q15392 whole entry, looked up): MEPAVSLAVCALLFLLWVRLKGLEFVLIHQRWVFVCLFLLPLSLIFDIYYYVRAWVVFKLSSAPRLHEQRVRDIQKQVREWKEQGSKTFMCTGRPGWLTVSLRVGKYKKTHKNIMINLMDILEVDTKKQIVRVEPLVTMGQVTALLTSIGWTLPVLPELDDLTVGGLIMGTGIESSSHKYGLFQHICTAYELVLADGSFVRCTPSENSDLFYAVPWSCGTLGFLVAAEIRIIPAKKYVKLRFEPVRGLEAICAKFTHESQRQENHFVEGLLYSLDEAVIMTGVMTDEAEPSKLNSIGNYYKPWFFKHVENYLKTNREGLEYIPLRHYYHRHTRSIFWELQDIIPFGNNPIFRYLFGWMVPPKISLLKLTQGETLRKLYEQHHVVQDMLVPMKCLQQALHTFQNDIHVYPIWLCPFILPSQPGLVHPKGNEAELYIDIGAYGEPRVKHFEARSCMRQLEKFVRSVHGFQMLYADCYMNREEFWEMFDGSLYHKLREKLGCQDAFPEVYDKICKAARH
UniProt Q9UBQ6, sequence (Q9UBQ6 whole entry, looked up): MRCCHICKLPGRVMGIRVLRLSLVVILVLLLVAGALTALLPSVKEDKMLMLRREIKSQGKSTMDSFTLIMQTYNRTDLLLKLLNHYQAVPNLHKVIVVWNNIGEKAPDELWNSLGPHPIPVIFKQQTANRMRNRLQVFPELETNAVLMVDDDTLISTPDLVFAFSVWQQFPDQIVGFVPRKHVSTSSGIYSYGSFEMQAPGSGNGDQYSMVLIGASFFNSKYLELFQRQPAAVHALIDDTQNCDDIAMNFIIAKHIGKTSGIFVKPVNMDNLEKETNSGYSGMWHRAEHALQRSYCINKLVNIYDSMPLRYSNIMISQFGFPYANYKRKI
UniProt Q14320, sequence (Q14320 whole entry, looked up): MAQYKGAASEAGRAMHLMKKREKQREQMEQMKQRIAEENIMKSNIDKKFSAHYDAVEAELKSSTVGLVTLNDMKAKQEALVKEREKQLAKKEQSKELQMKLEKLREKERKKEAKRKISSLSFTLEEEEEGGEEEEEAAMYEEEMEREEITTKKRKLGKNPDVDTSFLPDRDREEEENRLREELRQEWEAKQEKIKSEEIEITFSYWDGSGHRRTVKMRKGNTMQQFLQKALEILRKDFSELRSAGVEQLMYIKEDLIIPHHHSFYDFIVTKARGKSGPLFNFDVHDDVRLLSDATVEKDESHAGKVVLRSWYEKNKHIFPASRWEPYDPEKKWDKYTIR
UniProt P00374, sequence (P00374 whole entry, looked up): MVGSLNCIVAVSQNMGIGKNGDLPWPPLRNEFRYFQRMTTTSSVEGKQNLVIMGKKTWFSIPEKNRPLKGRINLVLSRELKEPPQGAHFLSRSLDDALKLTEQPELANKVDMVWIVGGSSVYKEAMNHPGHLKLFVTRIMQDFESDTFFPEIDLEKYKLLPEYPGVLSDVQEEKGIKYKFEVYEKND
UniProt P50570, sequence (P50570 whole entry, looked up): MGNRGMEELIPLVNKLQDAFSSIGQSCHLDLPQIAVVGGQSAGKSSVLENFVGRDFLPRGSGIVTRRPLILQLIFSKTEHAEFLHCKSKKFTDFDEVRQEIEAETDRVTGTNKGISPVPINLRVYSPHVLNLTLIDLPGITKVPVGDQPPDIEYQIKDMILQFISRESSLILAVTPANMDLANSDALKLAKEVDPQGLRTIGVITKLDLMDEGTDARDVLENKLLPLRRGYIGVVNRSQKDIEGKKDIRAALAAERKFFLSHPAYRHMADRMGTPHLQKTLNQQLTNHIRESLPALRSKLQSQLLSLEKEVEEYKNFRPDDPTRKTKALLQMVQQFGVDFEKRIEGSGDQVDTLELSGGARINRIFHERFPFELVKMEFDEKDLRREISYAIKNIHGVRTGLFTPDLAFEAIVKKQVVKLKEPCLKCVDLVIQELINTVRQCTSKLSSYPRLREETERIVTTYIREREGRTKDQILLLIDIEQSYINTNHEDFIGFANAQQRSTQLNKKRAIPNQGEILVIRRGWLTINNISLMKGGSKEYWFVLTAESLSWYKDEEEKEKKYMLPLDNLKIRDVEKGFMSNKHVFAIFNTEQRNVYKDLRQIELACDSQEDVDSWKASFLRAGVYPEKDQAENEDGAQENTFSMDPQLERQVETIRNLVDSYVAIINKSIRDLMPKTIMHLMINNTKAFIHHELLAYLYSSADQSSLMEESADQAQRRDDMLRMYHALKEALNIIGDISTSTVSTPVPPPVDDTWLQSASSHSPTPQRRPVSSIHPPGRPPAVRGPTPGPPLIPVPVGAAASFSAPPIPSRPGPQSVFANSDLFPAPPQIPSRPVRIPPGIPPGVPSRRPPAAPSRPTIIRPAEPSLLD

log2 fold change, inactive:
CTU1 (UniProt Q7Z7A3) 0.079, DNAJC1 (UniProt Q96KC8) 0.059, EIF4E isoform 2 (UniProt P06730) 0.056, DIP2A (UniProt Q14689) 0.055, DBN1 isoform 3 (UniProt Q16643) -0.028, EXOC6 (UniProt Q8TAG9) 0.006, EXTL2 (UniProt Q9UBQ6) -0.129, DDOST (UniProt P39656) 0.004, DDX39A (UniProt O00148) 0.031, ERCC6 (UniProt Q03468) 0.028, DYRK1A isoform 2 (UniProt Q13627) -0.058, DBR1 (UniProt Q9UK59) -0.052, EEF1G isoform 2 (UniProt P26641) -0.009, DHFR (UniProt P00374) -0.176, EFL1 (UniProt Q7Z2Z2) 0.027, FAM114A2 (UniProt Q9NRY5) 0.055, DNAAF2 (UniProt Q9NVR5) 0.108, EXOC8 (UniProt Q8IYI6) -0.042, DUS3L (UniProt Q96G46) 0.118, DHPS (UniProt P49366) 0.088, EDEM2 (UniProt Q9BV94) -0.009, DHX16 (UniProt O60231) 0.224, ERCC2 (UniProt P18074) 0.2, DHCR24 (UniProt Q15392) -0.151, DNM2 (UniProt P50570) 0.01, EHBP1L1 (UniProt Q8N3D4) 0.06, FAM118B (UniProt Q9BPY3) 0.195, EBNA1BP2 (UniProt Q99848) -0.466, CUTA isoform 2 (UniProt O60888) 0, EXOC1 (UniProt Q9NV70) -0.104, DFFB (UniProt O76075) 0.022, ELOVL1 (UniProt Q9BW60) -0.01, FAM3A (UniProt P98173) -0.067, DTWD2 (UniProt Q8NBA8) 0.014, DDB1 (UniProt Q16531) 0.009, E2F4 (UniProt Q16254) 0.019, DPH5 isoform 5 (UniProt Q9H2P9) 0.093, CTNNB1 (UniProt P35222) -0.033, FAM50A (UniProt Q14320) 0.054
